This passage reports growth results from PubChem BioAssay (NCI).

The panel holds about 83,000 compounds, 20% with a hit somewhere; the sample as a whole holds those more often.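 A percent growth of 40 corresponds to 60% growth inhibition; 0 means no net growth; -100 means all cells died. Active threshold: below 10.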 Values without a mark were called inactive. Active and inactive are the calls of the source.

Some test systems named below: NCI-H23 lung; NCI-H226 lung; NCI-H322M lung; HOP-62 NSCLC; NCI-H460 lung; HOP-92 NSCLC; NCI-H522 lung; A549/ATCC NSCLC; 786-0 renal; COLO 205 colon; DU-145 prostate; K-562 leukemia; MDA-MB-231 breast; RXF 393 renal; SF-268 CNS; SF-295 CNS; SF-539 CNS; UACC-257 melanoma; M14 melanoma.
What all share (test): NCI-60 one-dose screen, 48 h (100 = growth as untreated, 0 = no growth, -100 = all killed)
What all share (conditions): 10 µM unless noted

As to `Fc1cccc(-c2[nH]nc3nc(Nc4cccnc4)sc23)c1`, the growth in the assay on NCI-H23 lung was 43.3%; in the assay with NCI-H226 lung, 70.8%; with NCI-H322M lung, 65.1%; in the assay with HOP-62 NSCLC it was 55.4%; with NCI-H460 lung it was 21.2%; in the assay on HOP-92 NSCLC, 86.4%. For the same compound, the growth in the assay with NCI-H522 lung was 16%; with A549/ATCC NSCLC it was 37.8%; in the assay on 786-0 renal it was 53.6%; in the assay with COLO 205 colon it was 15.7%; in the assay on DU-145 prostate, 29.4%; in the assay on K-562 leukemia, 21%. Besides, the growth was 78.2% in the assay on MDA-MB-231 breast; 44.5% with RXF 393 renal; 60.6% in the assay with SF-268 CNS; 27.4% with SF-295 CNS; 24% with SF-539 CNS; 72.4% in the assay with UACC-257 melanoma. Moreover, the growth with M14 melanoma is 45.5%.
As to `COc1ccc(-c2n/c(=C\c3c(O)[nH]c4ccc(OC)cc34)cc3c2=Nc2ccccc2-3)cc1`, the growth with NCI-H23 lung is -7.74% (active); in the assay with NCI-H226 lung, 89.2%; in the assay on NCI-H322M lung it was 97.8%; in the assay on HOP-62 NSCLC, 83.4%; in the assay with NCI-H460 lung it was -32.2% (active); with HOP-92 NSCLC, 72.1%. Besides, the growth is 76% in the assay on NCI-H522 lung; 19.3% in the assay with A549/ATCC NSCLC; -82.3% (active) in the assay with 786-0 renal; 88.9% in the assay on COLO 205 colon; -2.21% (active) with DU-145 prostate; -32.8% (active) in the assay with K-562 leukemia. In addition, the growth in the assay on MDA-MB-231 breast was 39%; with SF-268 CNS, -33.3% (active); in the assay on SF-539 CNS it was -48% (active); in the assay on UACC-257 melanoma it was 83.6%; in the assay with M14 melanoma it was -40.5% (active).
For `CC1=CC(=O)N(c2cccc3c(N4C(=O)C=C(C)C4=O)cccc23)C1=O`, the growth was 79.4% in the assay with NCI-H23 lung; 100% in the assay with NCI-H226 lung; 102% in the assay on NCI-H322M lung; 100% with HOP-62 NSCLC; 113% with NCI-H460 lung; 78.6% in the assay on HOP-92 NSCLC. Further, the growth is -74.6% (active) with NCI-H522 lung; 96.5% with A549/ATCC NSCLC; 96.3% in the assay with 786-0 renal; -45.6% (active) in the assay on COLO 205 colon; 72.3% in the assay with DU-145 prostate; 6.92% (active) in the assay on K-562 leukemia. The growth was 107% in the assay with MDA-MB-231 breast; -10.7% (active) in the assay with RXF 393 renal; 106% with SF-268 CNS; 121% in the assay on SF-295 CNS; 32.7% in the assay with SF-539 CNS; 82.4% with UACC-257 melanoma. Also, the growth with M14 melanoma is 96.2%.
For `Cc1cc(C=O)c(C)c2c1[nH]c1ccccc12`, the growth in the assay on NCI-H23 lung was 98.5%; with NCI-H226 lung, -21.9% (active); with NCI-H322M lung, 97.7%; in the assay on HOP-62 NSCLC, 103%; with NCI-H460 lung, 76.1%; in the assay on HOP-92 NSCLC, 88.7%. Moreover, the growth with NCI-H522 lung is 88.5%; in the assay with A549/ATCC NSCLC, 99.2%; in the assay with 786-0 renal, 100%; in the assay with COLO 205 colon it was 110%; in the assay on DU-145 prostate, 107%; in the assay on K-562 leukemia, 97.8%. The growth was 90.5% in the assay with MDA-MB-231 breast; 117% with RXF 393 renal; 96.8% with SF-268 CNS; 95.9% in the assay on SF-539 CNS; 78.6% in the assay on UACC-257 melanoma; 105% in the assay on M14 melanoma.
Turning to `Cn1cc(-c2nc(-c3c[nH]c4ncccc34)cs2)c2ccccc21`, the growth in the assay on NCI-H23 lung was 63.4%; in the assay with NCI-H226 lung, 85.7%; with NCI-H322M lung, 52.6%; in the assay on HOP-62 NSCLC, 92.9%; with NCI-H460 lung it was 35.8%; in the assay on HOP-92 NSCLC, 42.6%. Moreover, the growth with NCI-H522 lung was 84%; with A549/ATCC NSCLC it was 90.6%; in the assay with 786-0 renal it was 90.5%; with COLO 205 colon, 85.9%; with DU-145 prostate, 99.9%; with K-562 leukemia, 65.5%. Besides, the growth in the assay with MDA-MB-231 breast was 42.9%; in the assay with RXF 393 renal, 84.3%; with SF-268 CNS it was 99.3%; in the assay with SF-295 CNS, 98%; in the assay on SF-539 CNS, 99.9%; in the assay with UACC-257 melanoma, 95.5%. The growth in the assay on M14 melanoma was 81.1%.
As to `Cn1c2c(c3ccc(Cl)cc31)-n1cccc1C2=O`, the growth in the assay with NCI-H23 lung was 95.2%; in the assay with NCI-H226 lung, 99.3%; in the assay on NCI-H322M lung, 85.4%; in the assay on HOP-62 NSCLC, 107%; in the assay with NCI-H460 lung, 92.9%; in the assay with HOP-92 NSCLC, 81.8%. Also, the growth with NCI-H522 lung is 71.3%; in the assay on A549/ATCC NSCLC, 75.1%; in the assay with 786-0 renal, 80.9%; with COLO 205 colon, 90.4%; in the assay on DU-145 prostate it was 88.6%; with K-562 leukemia, 107%. In addition, the growth was 87.5% in the assay with MDA-MB-231 breast; 91.8% in the assay with RXF 393 renal; 92.3% with SF-268 CNS; 105% in the assay on SF-295 CNS; 94.7% in the assay on SF-539 CNS; 106% in the assay with UACC-257 melanoma. Also, the growth with M14 melanoma was 109%.
Turning to `Cn1cc(-c2nc(-c3cn(C)c4ncccc34)cs2)c2cc(F)ccc21`, the growth in the assay with NCI-H23 lung was 43.3%; in the assay with NCI-H226 lung, 68.8%; in the assay with NCI-H322M lung it was 57%; in the assay with HOP-62 NSCLC it was 53.7%; in the assay on NCI-H460 lung, 15.8%; in the assay with HOP-92 NSCLC, 72.4%. The growth with NCI-H522 lung is -0.482% (active); in the assay on A549/ATCC NSCLC, 38.1%; in the assay on 786-0 renal, 45.9%; in the assay with COLO 205 colon, 31.3%; in the assay with DU-145 prostate, 57.4%; in the assay on K-562 leukemia, 16%. Also, the growth was 47.1% with MDA-MB-231 breast; 30.8% with RXF 393 renal; 52.2% in the assay on SF-268 CNS; 16.3% with SF-295 CNS; 26.6% in the assay on SF-539 CNS; 61.7% with UACC-257 melanoma. Also, in the assay with M14 melanoma, the growth is 17.2%.
Consider `Cc1ccc2c(c1)c(-c1nc(-c3c[nH]c4ncccc34)cs1)cn2C`, for which the growth with NCI-H23 lung is 71.9%; in the assay on NCI-H226 lung, 88.9%; with NCI-H322M lung it was 73.1%; in the assay with HOP-62 NSCLC, 105%; with NCI-H460 lung it was 56.8%; in the assay on HOP-92 NSCLC it was 83.8%. Moreover, the growth in the assay with NCI-H522 lung is 70.5%; in the assay with A549/ATCC NSCLC it was 87.8%; in the assay on 786-0 renal, 83%; in the assay on COLO 205 colon it was 112%; in the assay with DU-145 prostate, 115%; in the assay on K-562 leukemia, 81%. The growth was 75.7% in the assay with MDA-MB-231 breast; 97.4% in the assay with RXF 393 renal; 128% in the assay with SF-268 CNS; 101% in the assay with SF-295 CNS; 92% in the assay on SF-539 CNS; 115% with UACC-257 melanoma. Besides, the growth in the assay on M14 melanoma is 101%.
For the compound `Clc1ccc2[nH]cc(-c3nc(-c4c[nH]c5ncccc45)cs3)c2c1`, the growth was 51.7% in the assay on NCI-H23 lung; 63% in the assay with NCI-H226 lung; 59.1% in the assay on NCI-H322M lung; 54.1% in the assay with HOP-62 NSCLC; 19% with NCI-H460 lung; 43.5% in the assay with HOP-92 NSCLC. The growth with NCI-H522 lung is 46.5%; in the assay on A549/ATCC NSCLC it was 21.7%; in the assay with 786-0 renal it was 27.6%; in the assay on COLO 205 colon, 18.3%; with DU-145 prostate, 42.1%; in the assay with K-562 leukemia, 13.1%. Also, the growth in the assay with MDA-MB-231 breast was 37.9%; in the assay on RXF 393 renal, 45.5%; in the assay with SF-268 CNS it was 61.7%; in the assay with SF-295 CNS, 19.4%; in the assay on SF-539 CNS it was 70.5%; in the assay on UACC-257 melanoma, 9.88% (active). Moreover, in the assay on M14 melanoma, the growth is 20.1%.
For `O=C(O)c1cccc2c1-c1ccc(Cl)cc1C2`, the growth with NCI-H23 lung is 106%; in the assay on NCI-H226 lung, 100%; in the assay on NCI-H322M lung, 97.1%; in the assay on HOP-62 NSCLC it was 106%; with NCI-H460 lung it was 113%; in the assay on HOP-92 NSCLC it was 112%. The growth in the assay with NCI-H522 lung was 88.2%; with A549/ATCC NSCLC, 105%; in the assay with 786-0 renal, 110%; with COLO 205 colon, 114%; with DU-145 prostate, 110%; in the assay on K-562 leukemia, 97.9%. Moreover, the growth is 108% with MDA-MB-231 breast; 124% in the assay with RXF 393 renal; 107% in the assay with SF-268 CNS; 116% in the assay with SF-295 CNS; 104% in the assay on SF-539 CNS; 107% in the assay on UACC-257 melanoma. Besides, the growth with M14 melanoma was 120%.
Regarding `COc1ccc(/C=C/C(=O)c2ccc([N+](=O)[O-])cc2)cc1`, the growth with NCI-H23 lung was 104%; in the assay on NCI-H226 lung, 102%; with NCI-H322M lung, 102%; in the assay with HOP-62 NSCLC it was 104%; in the assay on NCI-H460 lung, 110%; in the assay with HOP-92 NSCLC, 87.7%. For the same compound, the growth is 83.7% in the assay with NCI-H522 lung; 100% in the assay with A549/ATCC NSCLC; 94.7% with 786-0 renal; 114% in the assay on COLO 205 colon; 109% with DU-145 prostate; 101% in the assay on K-562 leukemia. Also, the growth was 94.5% with MDA-MB-231 breast; 110% in the assay on RXF 393 renal; 106% in the assay on SF-268 CNS; 114% in the assay with SF-295 CNS; 104% in the assay with SF-539 CNS; 110% with UACC-257 melanoma. In the assay with M14 melanoma, the growth was 106%.
`O=C(O)c1cccc2c1Cc1cc([N+](=O)[O-])ccc1-2`: the growth with NCI-H23 lung was 103%; in the assay with NCI-H226 lung it was 100%; in the assay on NCI-H322M lung, 109%; in the assay on HOP-62 NSCLC it was 105%; with NCI-H460 lung, 110%; in the assay on HOP-92 NSCLC, 82%. The growth is 103% with NCI-H522 lung; 107% with A549/ATCC NSCLC; 108% with 786-0 renal; 107% with COLO 205 colon; 109% with DU-145 prostate; 108% with K-562 leukemia. The growth in the assay with MDA-MB-231 breast was 102%; with RXF 393 renal, 118%; with SF-268 CNS, 104%; with SF-295 CNS, 115%; in the assay with SF-539 CNS, 93%; in the assay on UACC-257 melanoma, 109%. Besides, in the assay with M14 melanoma, the growth was 110%.
